# Source: paper PMC12864922, “TDP-43 directly inhibits mRNA accumulation in neurites through modulation of mRNA stability”
# In all, about 9,900 sequences were measured (“r (bound/input frequency ratio)”: median about 0.7, highest 2% from about 6.5 on). This is one part of a sample in which the highest values are shown more often than they occur.
# B1: ENSMUSG00000042529.153|Kcnj12 (ssRNA)
# RNA: GGGAGUUCUACAGUCCGACGAUCGCUUCGAUAUCCGCAUGCUAAUAGGAAACACCAGAGUGGGUGCUUCUUAGAAAAGGACACUCAGGAAAUUAGUAUGGGGUCUGGGUCCCACAUCCCCAGGAAGUGGGUCAGCCCCACGUCCCCCGCUGGACUCACAGCUUGAGUUGUGCCUUAGAGACUCUGGUUGUCUGGCUUCCGUCAUUUCUGGUUUUCUCAGACUUGUUUAAUCUUUCCCUACUGCCCUAAGUCCACUCAUGAAGCUCCCCAGGCCCUUCUGAGAUUGCAGAGGCUGCUUGCUCAUCUCUUGCGGUCGCACUAGUGUGGAAUUCUCGGGUGUCAAGG
# B2: ENSMUSG00000058297.8|Spock2|203:207;211:224;233:244 (ssRNA)
# RNA: GGGAGUUCUACAGUCCGACGAUCGCUUCGAUAUCCGCAUGCUAGGCCGAGGAGGAGGAGGGUGAGGCGGGUGAGGCAGAUGAUGGAGGCUACAUCUGGUAGAUAGCCCUCGACGGCCUCGGCAGGCCAGGGUGCCGACGGCCAGAAAGACAGGCCAGAAGAGACCUGGACAACAGCAGGCAACUUAGCAAAUGGAUCCGGAAGUCAGUGCGGAGGACCCUGGCUCCAGUGGGGGAGGACUGGGGACACACGCUACACACAUACACACAUAUGAGAACACACACAUACAUGUGAGAUGUGAGUGCUCUUGCGGUCGCACUAGUGUGGAAUUCUCGGGUGUCAAGG
# B3: ENSMUSG00000058297.4|Spock2 (ssRNA)
# RNA: GGGAGUUCUACAGUCCGACGAUCGCUUCGAUAUCCGCAUGCUAGGAGACAGAAGAGGCAGGGGAGGAGGCCGAGGAGGAGGAGGGUGAGGCGGGUGAGGCAGAUGAUGGAGGCUACAUCUGGUAGAUAGCCCUCGACGGCCUCGGCAGGCCAGGGUGCCGACGGCCAGAAAGACAGGCCAGAAGAGACCUGGACAACAGCAGGCAACUUAGCAAAUGGAUCCGGAAGUCAGUGCGGAGGACCCUGGCUCCAGUGGGGGAGGACUGGGGAGUGUGGCUUGUGUGUAUGUGUGAUAUGAGAUGUGCUCUUGCGGUCGCACUAGUGUGGAAUUCUCGGGUGUCAAGG
# B4: ENSMUSG00000058297.6|Spock2 (ssRNA)
# RNA: GGGAGUUCUACAGUCCGACGAUCGCUUCGAUAUCCGCAUGCUAGGCAGGGGAGGAGGCCGAGGAGGAGGAGGGUGAGGCGGGUGAGGCAGAUGAUGGAGGCUACAUCUGGUAGAUAGCCCUCGACGGCCUCGGCAGGCCAGGGUGCCGACGGCCAGAAAGACAGGCCAGAAGAGACCUGGACAACAGCAGGCAACUUAGCAAAUGGAUCCGGAAGUCAGUGCGGAGGACCCUGGCUCCAGUGGGGGAGGACUGGGGAGUGUGGCUUGUGUGUAUGUGUGAUAUGAGAUGUGUGUGUAUGAUGUCUCUUGCGGUCGCACUAGUGUGGAAUUCUCGGGUGUCAAGG
# B5: ENSMUSG00000058297.10|Spock2 (ssRNA)
# RNA: GGGAGUUCUACAGUCCGACGAUCGCUUCGAUAUCCGCAUGCUAGGAGGGUGAGGCGGGUGAGGCAGAUGAUGGAGGCUACAUCUGGUAGAUAGCCCUCGACGGCCUCGGCAGGCCAGGGUGCCGACGGCCAGAAAGACAGGCCAGAAGAGACCUGGACAACAGCAGGCAACUUAGCAAAUGGAUCCGGAAGUCAGUGCGGAGGACCCUGGCUCCAGUGGGGGAGGACUGGGGAGUGUGGCUUGUGUGUAUGUGUGAUAUGAGAUGUGUGUGUAUGAUGUGAGAUGUGAGUGUGUGAUGUGAGACUCUUGCGGUCGCACUAGUGUGGAAUUCUCGGGUGUCAAGG
# B6: ENSMUSG00000058297.9|Spock2|197:201;205:218;227:238;252:258 (ssRNA)
# RNA: GGGAGUUCUACAGUCCGACGAUCGCUUCGAUAUCCGCAUGCUAGGAGGAGGAGGGUGAGGCGGGUGAGGCAGAUGAUGGAGGCUACAUCUGGUAGAUAGCCCUCGACGGCCUCGGCAGGCCAGGGUGCCGACGGCCAGAAAGACAGGCCAGAAGAGACCUGGACAACAGCAGGCAACUUAGCAAAUGGAUCCGGAAGUCAGUGCGGAGGACCCUGGCUCCAGUGGGGGAGGACUGGGGACACACGCUACACACAUACACACAUAUGAGAACACACACAUACAUGUGAGAUGUGACACACACAUCUCUUGCGGUCGCACUAGUGUGGAAUUCUCGGGUGUCAAGG
# B7: ENSMUSG00000058297.7|Spock2 (ssRNA)
# RNA: GGGAGUUCUACAGUCCGACGAUCGCUUCGAUAUCCGCAUGCUAGGAGGAGGCCGAGGAGGAGGAGGGUGAGGCGGGUGAGGCAGAUGAUGGAGGCUACAUCUGGUAGAUAGCCCUCGACGGCCUCGGCAGGCCAGGGUGCCGACGGCCAGAAAGACAGGCCAGAAGAGACCUGGACAACAGCAGGCAACUUAGCAAAUGGAUCCGGAAGUCAGUGCGGAGGACCCUGGCUCCAGUGGGGGAGGACUGGGGAGUGUGGCUUGUGUGUAUGUGUGAUAUGAGAUGUGUGUGUAUGAUGUGAGAUGCUCUUGCGGUCGCACUAGUGUGGAAUUCUCGGGUGUCAAGG
# B8: ENSMUSG00000058297.8|Spock2 (ssRNA)
# RNA: GGGAGUUCUACAGUCCGACGAUCGCUUCGAUAUCCGCAUGCUAGGCCGAGGAGGAGGAGGGUGAGGCGGGUGAGGCAGAUGAUGGAGGCUACAUCUGGUAGAUAGCCCUCGACGGCCUCGGCAGGCCAGGGUGCCGACGGCCAGAAAGACAGGCCAGAAGAGACCUGGACAACAGCAGGCAACUUAGCAAAUGGAUCCGGAAGUCAGUGCGGAGGACCCUGGCUCCAGUGGGGGAGGACUGGGGAGUGUGGCUUGUGUGUAUGUGUGAUAUGAGAUGUGUGUGUAUGAUGUGAGAUGUGAGUGCUCUUGCGGUCGCACUAGUGUGGAAUUCUCGGGUGUCAAGG
# B9: ENSMUSG00000058297.1|Spock2 (ssRNA)
# RNA: GGGAGUUCUACAGUCCGACGAUCGCUUCGAUAUCCGCAUGCUAGGAGGAUGAGGAAGAAAAGGAGACAGAAGAGGCAGGGGAGGAGGCCGAGGAGGAGGAGGGUGAGGCGGGUGAGGCAGAUGAUGGAGGCUACAUCUGGUAGAUAGCCCUCGACGGCCUCGGCAGGCCAGGGUGCCGACGGCCAGAAAGACAGGCCAGAAGAGACCUGGACAACAGCAGGCAACUUAGCAAAUGGAUCCGGAAGUCAGUGCGGAGGACCCUGGCUCCAGUGGGGGAGGACUGGGGAGUGUGGCUUGUGUGUACUCUUGCGGUCGCACUAGUGUGGAAUUCUCGGGUGUCAAGG
# B10: ENSMUSG00000058297.9|Spock2 (ssRNA)
# RNA: GGGAGUUCUACAGUCCGACGAUCGCUUCGAUAUCCGCAUGCUAGGAGGAGGAGGGUGAGGCGGGUGAGGCAGAUGAUGGAGGCUACAUCUGGUAGAUAGCCCUCGACGGCCUCGGCAGGCCAGGGUGCCGACGGCCAGAAAGACAGGCCAGAAGAGACCUGGACAACAGCAGGCAACUUAGCAAAUGGAUCCGGAAGUCAGUGCGGAGGACCCUGGCUCCAGUGGGGGAGGACUGGGGAGUGUGGCUUGUGUGUAUGUGUGAUAUGAGAUGUGUGUGUAUGAUGUGAGAUGUGAGUGUGUGAUCUCUUGCGGUCGCACUAGUGUGGAAUUCUCGGGUGUCAAGG
# Biological target: TDP-43 (Homo sapiens, UniProt Q13148 1-414)
# Test: RNA Bind-n-Seq with designed 260-mer pool; 25 mM Tris-HCl, 150 mM KCl, 3 mM MgCl2, BSA (printed 500 mg/mL), 20 units/mL SUPERase IN; pH not stated; 500 nM RNA pool, 1 h, 4 C; TDP-43 5, 50, 500 nM; high values mean tight binding
# Settings: protein: recombinant; tags: SBP (GST cleaved off with PreScission; pGEX-GST-SBP)
# How it was run: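 An in vitro-transcribed pool of 260-nt 3′ UTR oligos (500 nM) was incubated for 1 h at 4 °C with recombinant SBP-tagged TDP-43 at 5, 50 or 500 nM held on streptavidin beads. The buffer contained 25 mM Tris-HCl, 150 mM KCl, 3 mM MgCl2, BSA and SUPERase IN. Biotin-eluted bound RNA was sequenced, and binding, R, is each oligo's normalized read abundance in the bound sample over that in input.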
# Sequence of TDP-43 (Q13148 whole entry): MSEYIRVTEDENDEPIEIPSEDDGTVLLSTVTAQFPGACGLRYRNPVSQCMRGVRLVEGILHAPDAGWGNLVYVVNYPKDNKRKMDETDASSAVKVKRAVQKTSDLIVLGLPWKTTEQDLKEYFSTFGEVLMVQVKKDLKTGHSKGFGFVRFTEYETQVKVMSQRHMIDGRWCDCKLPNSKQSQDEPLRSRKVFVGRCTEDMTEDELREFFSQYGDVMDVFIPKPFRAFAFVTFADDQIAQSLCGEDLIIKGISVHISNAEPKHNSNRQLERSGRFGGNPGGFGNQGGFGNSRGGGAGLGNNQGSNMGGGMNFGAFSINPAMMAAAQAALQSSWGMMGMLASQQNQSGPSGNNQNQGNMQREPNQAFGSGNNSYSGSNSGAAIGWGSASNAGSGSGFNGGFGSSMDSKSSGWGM
row,Binder,binding signal
1,B1,0.587 R (bound/input frequency ratio)
2,B2,2.32 R (bound/input frequency ratio)
3,B3,6.81 R (bound/input frequency ratio)
4,B4,4.92 R (bound/input frequency ratio)
5,B5,6.91 R (bound/input frequency ratio)
6,B6,2.81 R (bound/input frequency ratio)
7,B7,5.88 R (bound/input frequency ratio)
8,B8,6.51 R (bound/input frequency ratio)
9,B9,3.54 R (bound/input frequency ratio)
10,B10,5.99 R (bound/input frequency ratio)
